Experimental data from PubChem BioAssay AID651899 (Broad Institute, 2012).
Results with a measured potency or affinity are listed apart. The source made the active and inactive calls. No rule for the calls is given here.

Test: cytotoxicity in HEK293 cells, dose response, cytotoxicity control, cell-based, plate reader, cherry-pick (AID 651899);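 also: cells exposed to compound for 48 hours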
Conditions: series mostly up to 26 µM; activity change, negative = cytotoxicity: at the top concentration

SMILES | activity change, negative = cytotoxicity
CN1c2ccc(-c3cccc(F)c3)cc2[C@H]2[C@H](CCN2C(=O)c2ccncc2)[C@H]1CO | 5.32% (inactive)
COc1ccc(-c2nc3ccc(Cl)cn3c2Cc2ccccc2)cc1OC | -7.05% (inactive)
O=C(COc1ccc2ccc(=O)oc2c1)N1CCN(c2ccc(F)cc2)CC1 | -4.76% (inactive)
COCC(=O)N1CC[C@@H]2[C@@H](CO)N(C)c3ccc(-c4ccc(F)cc4)cc3[C@@H]21 | 12.1% (inactive)
CC(Oc1cc2oc(=O)c3c(c2cc1Cl)CCC3)C(=O)NCc1cccnc1 (stereo unspecified) | -5.88% (inactive)
O=C(Nc1ccc(F)c(F)c1)C1CCN(S(=O)(=O)c2cccs2)CC1 | -28.7% (inactive)
COc1ccc(-c2nc3cnccn3c2Nc2ccc3c(c2)OCO3)cc1 | 1.49% (inactive)
CCCOC(=O)c1cccc(NC(=O)c2cccnc2)c1 | 2.6% (inactive)
COc1ccc(Cc2c(-c3ccc(OC)c(OC)c3)nc3c(C)cc(Br)cn23)c(C)c1 | 18.9% (inactive)
O=C(c1ccc(S(=O)(=O)Nc2ccccc2F)cc1)N1CCN(c2ccccc2O)CC1 | -14.3% (inactive)
O=C(Nc1ccccc1)N1CCN(Cc2ccc3c(c2)OCO3)CC1 | 9.86% (inactive)
CC(Oc1ccc2ccc(=O)oc2c1)C(=O)N1CCOCC1 (stereo unspecified) | -12.7% (inactive)
CCc1nn(CCCC(=O)N(C)Cc2ccccc2)c(=O)c2cc3occc3n12 | -13.7% (inactive)
COCCNC(=O)C[C@H]1CC[C@@H]2[C@@H](COc3ccc(NC(=O)Nc4cccc(F)c4)cc3C(=O)N2C)O1 | 3.73% [at 23.5 µM] (inactive)
O=C(CSc1nc2ccccc2c(=O)n1-c1ccccc1)N1CCN(CCO)CC1 | 27.2% (inactive)
O=C(Nc1cccnc1)c1ccc(Cl)c(Cl)c1 | 8.49% (inactive)
COC(=O)c1c(C(=O)OC)c(-c2ccc(F)cc2)n2c1CS(=O)C2 (stereo unspecified) | -8.64% (inactive)
Cc1cc(C(=O)CSc2nncs2)c(C)n1-c1ccc2c(c1)OCO2 | -23.3% (inactive)
O=C(C[n+]1cc(-c2ccc(Cl)cc2)n2c1CCC2)N1c2ccccc2Sc2ccccc21 | -9.9% (inactive)
CC(=O)O[C@]1(C(C)=O)CC[C@H]2[C@@H]3C=C(C)C4=CC(=O)CC[C@]4(C)[C@H]3CC[C@@]21C | -26.5% (inactive)
Cc1c(OC(C)C(=O)NCC2CCC(C(=O)O)CC2)ccc2c1oc(=O)c1ccccc12 (stereo unspecified) | -19.7% (inactive)
